# Results published in PubChem BioAssay (EPA / NIEHS).
# Several values for one entry are separate records, joined by “and”; a condition that tells them apart may be missing. Equal entries are not always repeated. Results filed as inconclusive are left out. Where a structure was tested more than once in an assay, its records may differ in their call. Activity calls are given as the source filed them. How the source made its calls: active means hit-call score of the fitted dose curve at least 0.9, where 1 is the maximum; inconclusive means response in the unintended direction; inactive means score below 0.9.
# Tests used:
# [1] = target: human Protein Tyrosine Phosphatase Non-receptor Type 4 (PTPN4), PTPN4 (gene 5775) (UniProt P29074); experiment: NVS_ENZ_hPTPN4: NovaScreen (NVS) Enzymatic Assay for human Protein Tyrosine Phosphatase Non-receptor Type 4 (PTPN4) (AID 2283208)
# Outline: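 Screened in duplicate at 25 uM, with hits then titrated to a top concentration of 50 uM. Recombinant Sf9-derived PTPN4 turnover was read by fluorescence with electrophoretic separation, 1.33 h after compound addition. DMSO served as baseline.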
# [2] = target: human Protein Tyrosine Phosphatase Non-receptor Type 9 (PTPN9), PTPN9 (gene 5780) (UniProt P43378); experiment: NVS_ENZ_hPTPN9: NovaScreen (NVS) Enzymatic Assay for human Protein Tyrosine Phosphatase Non-receptor Type 9 (PTPN9) (AID 2283209)
# Outline: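 Sf9-expressed enzyme in a cell-free assay, fluorescence read 1.33 h after dosing with mobility-shift separation of substrate and product. Tested at 25 uM in duplicate, then up to 50 uM; signal loss versus DMSO.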
# [3] = target: human Protein Tyrosine Phosphatase Receptor Type M (PTPRM), PTPRM (gene 5797) (UniProt P28827); experiment: NVS_ENZ_hPTPRM: NovaScreen (NVS) Enzymatic Assay for human Protein Tyrosine Phosphatase Receptor Type M (PTPRM) (AID 2283215)
# Chain of human Protein Tyrosine Phosphatase Receptor Type M (PTPRM), PTPRM (gene 5797) (P28827 whole entry, looked up): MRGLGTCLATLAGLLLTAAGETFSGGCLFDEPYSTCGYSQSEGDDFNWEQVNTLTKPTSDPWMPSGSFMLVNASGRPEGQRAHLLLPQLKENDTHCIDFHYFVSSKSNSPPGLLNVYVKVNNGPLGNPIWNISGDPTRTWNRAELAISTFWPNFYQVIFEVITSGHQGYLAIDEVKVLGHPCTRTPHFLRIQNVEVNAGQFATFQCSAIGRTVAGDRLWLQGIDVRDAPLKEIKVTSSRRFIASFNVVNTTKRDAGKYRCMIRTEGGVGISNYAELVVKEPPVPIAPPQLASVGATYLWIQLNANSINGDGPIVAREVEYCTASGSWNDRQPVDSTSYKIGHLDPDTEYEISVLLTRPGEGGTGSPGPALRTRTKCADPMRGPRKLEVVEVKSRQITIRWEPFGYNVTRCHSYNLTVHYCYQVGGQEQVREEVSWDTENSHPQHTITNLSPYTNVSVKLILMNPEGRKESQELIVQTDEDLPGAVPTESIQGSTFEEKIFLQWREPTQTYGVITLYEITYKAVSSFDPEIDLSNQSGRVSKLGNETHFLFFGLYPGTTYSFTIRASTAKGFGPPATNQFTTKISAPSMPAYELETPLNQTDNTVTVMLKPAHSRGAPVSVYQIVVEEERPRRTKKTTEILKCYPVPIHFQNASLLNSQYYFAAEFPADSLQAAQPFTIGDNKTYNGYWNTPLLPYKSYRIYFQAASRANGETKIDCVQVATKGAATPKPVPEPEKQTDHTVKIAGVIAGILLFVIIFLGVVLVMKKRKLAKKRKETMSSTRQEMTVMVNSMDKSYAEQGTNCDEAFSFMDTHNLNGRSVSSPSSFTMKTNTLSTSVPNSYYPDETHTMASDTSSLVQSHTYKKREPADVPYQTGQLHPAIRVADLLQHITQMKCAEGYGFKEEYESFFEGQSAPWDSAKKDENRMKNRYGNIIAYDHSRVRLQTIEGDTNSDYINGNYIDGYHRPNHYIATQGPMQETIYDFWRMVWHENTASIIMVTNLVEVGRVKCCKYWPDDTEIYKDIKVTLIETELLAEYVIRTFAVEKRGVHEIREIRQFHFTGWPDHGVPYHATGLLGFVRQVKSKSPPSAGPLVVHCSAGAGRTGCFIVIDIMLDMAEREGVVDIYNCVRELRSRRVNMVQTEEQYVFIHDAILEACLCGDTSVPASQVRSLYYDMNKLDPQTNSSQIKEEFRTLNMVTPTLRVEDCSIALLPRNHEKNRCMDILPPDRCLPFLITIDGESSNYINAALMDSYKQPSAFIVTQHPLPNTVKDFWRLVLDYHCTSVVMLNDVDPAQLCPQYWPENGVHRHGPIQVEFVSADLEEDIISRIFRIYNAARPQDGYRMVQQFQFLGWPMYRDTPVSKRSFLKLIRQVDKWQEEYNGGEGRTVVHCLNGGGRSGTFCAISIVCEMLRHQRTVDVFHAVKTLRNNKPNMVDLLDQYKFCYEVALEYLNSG
# Outline: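 Read-out is fluorescence after electrophoretic separation of substrate and product, taken 1.33 h post-dosing with recombinant enzyme. Compounds screened at 25 uM in duplicate, then concentration series for actives; activity as signal loss relative to DMSO.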
# [4] = target: Tyrosine-protein phosphatase non-receptor type 14 (Homo sapiens) (UniProt Q15678); experiment: NVS_ENZ_hPTPN14: NovaScreen (NVS) Enzymatic Assay for human Protein Tyrosine Phosphatase Non-receptor Type 14 (PTPN14) (AID 2283206)
# Outline: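 Fluorescent substrate turnover by recombinant human PTPN14 was measured 0.5 h after compound addition, with substrate and product separated by mobility shift. Single-point screening at 25 uM, then concentration-response up to 50 uM for chemicals meeting threshold (e.g., 30% inhibition).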
# [5] = target: human Protein Tyrosine Phosphatase Non-receptor Type 6 (PTPN6), PTPN6 (gene 5777) (UniProt P29350); experiment: NVS_ENZ_hPTPN6: NovaScreen (NVS) Enzymatic Assay for human Protein Tyrosine Phosphatase Non-receptor Type 6 (PTPN6) (AID 2283210)
# Outline: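 Recombinant human PTPN6 from SF9 cells, enzyme activity followed by fluorescence after mobility-shift separation of substrate and product at 1.33 h. Chemicals first tested at a single 25 uM in duplicate, then confirmed across concentration series; loss of signal relative to DMSO.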
# [6] = target: human Protein Tyrosine Phosphatase Receptor Type B (PTPRB), PTPRB (gene 5787) (UniProt P23467); experiment: NVS_ENZ_hPTPRB: NovaScreen (NVS) Enzymatic Assay for human Protein Tyrosine Phosphatase Receptor Type B (PTPRB) (AID 2283211)
# Outline: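 Recombinant human PTPRB with a fluorescent substrate, product separated by electrophoretic mobility shift; read 1 h after dosing. Primary screen in duplicate at 25 uM; actives then retested in concentration series; loss of signal versus DMSO.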
# [7] = target: human Protein Tyrosine Phosphatase Receptor Type F (PTPRF), PTPRF (gene 5792) (UniProt P10586); experiment: NVS_ENZ_hPTPRF: NovaScreen (NVS) Enzymatic Assay for human Protein Tyrosine Phosphatase Receptor Type F (PTPRF) (AID 2283213)
# Outline: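 Cell-free fluorescence enzyme assay with recombinant protein and substrate; product separated by electrophoretic mobility shift. Read 1 h after dosing, single 25 uM duplicate screen, then concentration-response up to 50 uM; loss of signal vs DMSO.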
# [8] = target: Serine/threonine-protein phosphatase PP1-alpha catalytic subunit (Homo sapiens) (UniProt P62136); experiment: NVS_ENZ_hPPP1CA: NovaScreen (NVS) Enzymatic Assay for human Protein Phosphatase 1 Aatalytic subunit Alpha (PPP1CA) (AID 2283200)
# Chain of Serine/threonine-protein phosphatase PP1-alpha catalytic subunit (Homo sapiens) (P62136 whole entry, looked up): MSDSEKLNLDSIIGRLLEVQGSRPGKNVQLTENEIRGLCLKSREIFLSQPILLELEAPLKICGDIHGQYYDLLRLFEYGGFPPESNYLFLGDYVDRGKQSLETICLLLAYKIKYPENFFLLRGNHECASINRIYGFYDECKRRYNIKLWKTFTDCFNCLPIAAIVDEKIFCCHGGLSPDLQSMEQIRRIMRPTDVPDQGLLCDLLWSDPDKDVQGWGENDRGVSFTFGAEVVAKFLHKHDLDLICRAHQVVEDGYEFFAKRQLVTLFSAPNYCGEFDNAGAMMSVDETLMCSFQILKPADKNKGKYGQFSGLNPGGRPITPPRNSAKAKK
# Outline: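 Chemicals were first screened in duplicate at 25 uM, and those passing threshold (e.g. 30% inhibition) were run as concentration series to 50 uM. Cell-free recombinant protein, 1.33 h read, fluorescent substrate/product mobility-shift detection, normalised to DMSO.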
# [9] = target: Tyrosine-protein phosphatase non-receptor type 11 (Homo sapiens) (UniProt Q06124); experiment: NVS_ENZ_hPTPN11: NovaScreen (NVS) Enzymatic Assay for human Protein Tyrosine Phosphatase Non-receptor Type 11 (PTPN11) (AID 2283202)
# Outline: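 Compounds first tested in duplicate at 25 uM; those reaching ~30% inhibition rerun in singleton concentration-response, top 50 uM. Phosphatase activity measured after 0.5 h by fluorescence with mobility-shift separation, relative to DMSO.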
# [10] = target: human Phosphatase and Tensin Homolog (PTEN), PTEN (gene 5728) (UniProt P60484); experiment: NVS_ENZ_hPTEN: NovaScreen (NVS) Enzymatic Assay for human Phosphatase and Tensin Homolog (PTEN) (AID 2283203)
# Outline: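 Loss of fluorescent product signal after mobility-shift separation reports PTEN activity, recombinant human enzyme, 1 h after compound addition. Single 25 uM duplicate screen, then concentration-response on actives; DMSO baseline.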
# [11] = target: human Protein Tyrosine Phosphatase Non-receptor Type 1 (PTPN1), PTPN1 (gene 5770) (UniProt P18031); experiment: NVS_ENZ_hPTPN1: NovaScreen (NVS) Enzymatic Assay for human Protein Tyrosine Phosphatase Non-receptor Type 1 (PTPN1) (AID 2283201)
# Outline: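 Chemicals were first tested in duplicate at 25 uM, and those passing threshold went on to singleton concentration series topping at 50 uM. Recombinant enzyme, specific substrate, product separated by mobility shift, fluorescence read at 1.33 h; activity loss relative to DMSO.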
# [12] = target: human Raf-1 Proto-Oncogene, serine/threonine Kinase (RAF1), RAF1 (gene 5894) (UniProt P04049); experiment: NVS_ENZ_hRAF1: NovaScreen (NVS) Enzymatic Assay for human Raf-1 Proto-Oncogene, serine/threonine Kinase (RAF1) (AID 2283216)
# Chain of human Raf-1 Proto-Oncogene, serine/threonine Kinase (RAF1), RAF1 (gene 5894) (P04049 whole entry, looked up): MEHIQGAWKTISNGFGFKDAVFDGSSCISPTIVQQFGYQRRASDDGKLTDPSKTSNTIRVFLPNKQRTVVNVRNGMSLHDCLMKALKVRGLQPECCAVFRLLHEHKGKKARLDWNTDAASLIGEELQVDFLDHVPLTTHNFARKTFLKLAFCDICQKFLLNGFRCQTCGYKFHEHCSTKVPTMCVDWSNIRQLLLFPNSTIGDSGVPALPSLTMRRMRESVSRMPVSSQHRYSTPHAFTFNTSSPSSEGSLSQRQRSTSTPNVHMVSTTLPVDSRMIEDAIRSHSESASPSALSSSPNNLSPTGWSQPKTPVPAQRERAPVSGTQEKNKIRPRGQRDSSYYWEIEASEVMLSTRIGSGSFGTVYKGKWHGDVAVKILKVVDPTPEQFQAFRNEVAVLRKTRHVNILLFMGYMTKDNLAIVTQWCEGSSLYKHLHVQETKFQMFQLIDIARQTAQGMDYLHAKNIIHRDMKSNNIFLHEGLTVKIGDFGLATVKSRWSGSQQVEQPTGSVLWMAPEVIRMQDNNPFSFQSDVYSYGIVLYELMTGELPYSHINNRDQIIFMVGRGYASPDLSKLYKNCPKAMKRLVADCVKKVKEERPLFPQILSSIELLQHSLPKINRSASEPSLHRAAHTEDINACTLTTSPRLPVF
# Outline: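 Single-point screening at 25 uM (duplicate), followed by singleton concentration-response to 50 uM maximum for chemicals exceeding threshold. Enzyme activity from fluorescent substrate-product mobility-shift separation after 1 h, relative to DMSO.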
# PPP2CA (gene 5515) = PPP2CA (gene 5515) (UniProt P67775); experiment: NVS_ENZ_hPPP2CA: NovaScreen (NVS) Enzymatic Assay for human Protein Phosphatase 2 Aatalytic subunit Alpha (PPP2CA) (AID 2283199)
# Outline: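 Cell-free phosphatase activity: fluorescent substrate turnover by recombinant human enzyme, resolved by mobility shift at 1.33 h. Compounds passing the 25 uM duplicate primary screen were rerun in singleton series with a 50 uM top concentration.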
# [13] = target: Tyrosine-protein phosphatase non-receptor type 12 (Homo sapiens) (UniProt Q05209); experiment: NVS_ENZ_hPTPN12: NovaScreen (NVS) Enzymatic Assay for human Protein Tyrosine Phosphatase Non-receptor Type 12 (PTPN12) (AID 2283204)
# Chain of Tyrosine-protein phosphatase non-receptor type 12 (Homo sapiens) (Q05209 whole entry, looked up): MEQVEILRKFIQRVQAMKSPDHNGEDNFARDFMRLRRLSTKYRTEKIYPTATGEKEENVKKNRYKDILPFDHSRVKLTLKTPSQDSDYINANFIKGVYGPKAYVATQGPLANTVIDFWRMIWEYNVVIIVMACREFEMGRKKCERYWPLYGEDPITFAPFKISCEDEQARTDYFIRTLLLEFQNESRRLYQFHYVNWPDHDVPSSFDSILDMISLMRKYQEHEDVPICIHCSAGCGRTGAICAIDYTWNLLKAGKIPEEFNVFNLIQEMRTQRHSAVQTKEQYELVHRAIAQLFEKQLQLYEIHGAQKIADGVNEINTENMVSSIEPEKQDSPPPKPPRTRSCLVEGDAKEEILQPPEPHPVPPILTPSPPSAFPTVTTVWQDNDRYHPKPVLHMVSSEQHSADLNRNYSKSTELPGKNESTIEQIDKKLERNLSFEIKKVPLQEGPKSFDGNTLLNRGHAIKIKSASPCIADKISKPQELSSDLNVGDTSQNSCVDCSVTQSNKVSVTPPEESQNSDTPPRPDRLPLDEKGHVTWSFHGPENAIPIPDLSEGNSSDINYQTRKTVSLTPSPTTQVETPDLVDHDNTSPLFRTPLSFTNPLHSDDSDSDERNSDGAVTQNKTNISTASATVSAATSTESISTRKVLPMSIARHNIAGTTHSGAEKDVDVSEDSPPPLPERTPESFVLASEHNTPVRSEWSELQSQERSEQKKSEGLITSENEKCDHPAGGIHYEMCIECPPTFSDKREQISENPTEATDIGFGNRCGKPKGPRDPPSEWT
# Outline: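 Single-concentration duplicates (25 uM) preceded singleton concentration-response up to 50 uM for chemicals passing threshold. Cell-free recombinant PTPN12 activity was read 1.33 h after dosing via fluorescence after mobility-shift separation; loss of signal versus DMSO.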
# [14] = target: human Protein Tyrosine Phosphatase Non-receptor Type 2 (PTPN2), PTPN2 (gene 5771) (UniProt P17706); experiment: NVS_ENZ_hPTPN2: NovaScreen (NVS) Enzymatic Assay for human Protein Tyrosine Phosphatase Non-receptor Type 2 (PTPN2) (AID 2283207)
# Chain of human Protein Tyrosine Phosphatase Non-receptor Type 2 (PTPN2), PTPN2 (gene 5771) (P17706 whole entry, looked up): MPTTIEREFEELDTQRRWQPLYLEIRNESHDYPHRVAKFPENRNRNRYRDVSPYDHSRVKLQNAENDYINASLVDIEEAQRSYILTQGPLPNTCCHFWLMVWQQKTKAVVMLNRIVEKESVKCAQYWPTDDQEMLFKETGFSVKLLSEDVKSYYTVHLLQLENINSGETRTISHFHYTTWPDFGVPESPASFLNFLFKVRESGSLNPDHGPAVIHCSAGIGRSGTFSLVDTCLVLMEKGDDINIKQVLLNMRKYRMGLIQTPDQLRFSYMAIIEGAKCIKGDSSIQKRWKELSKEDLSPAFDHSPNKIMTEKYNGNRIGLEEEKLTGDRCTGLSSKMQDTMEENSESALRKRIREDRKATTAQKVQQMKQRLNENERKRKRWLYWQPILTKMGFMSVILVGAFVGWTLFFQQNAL
# Outline: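 Activity measured as fluorescence after mobility-shift separation of substrate and product, 1 h after compound. Duplicate single-point 25 uM primary testing, concentration series for actives; inhibition scored as signal loss relative to DMSO baseline.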
# [15] = target: human Protein Phosphatase, Mg2+/Mn2+ Dependent 1A (PPM1A), PPM1A (gene 5494) (UniProt P35813); experiment: NVS_ENZ_hPPM1A: NovaScreen (NVS) Enzymatic Assay for human Protein Phosphatase, Mg2+/Mn2+ Dependent 1A (PPM1A) (AID 2283198)
# Outline: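 Primary screen in duplicate at 25 uM, with actives then titrated to a maximum of 50 uM. Recombinant PPM1A dephosphorylation of fluorescent substrate measured at 1 h, with substrate and product separated by mobility shift; inhibition fitted against DMSO.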
# [16] = target: Tyrosine-protein phosphatase non-receptor type 13 (Homo sapiens) (UniProt Q12923); experiment: NVS_ENZ_hPTPN13: NovaScreen (NVS) Enzymatic Assay for human Protein Tyrosine Phosphatase Non-receptor Type 13 (PTPN13) (AID 2283205)
# Outline: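 Screened first at a single 25 uM in duplicate; compounds passing the threshold (e.g. 30% inhibition) were rerun in concentration series, top 50 uM. Recombinant enzyme, fluorescent substrate, mobility-shift separation, 0.5 h read. Data fitted as inhibition relative to DMSO.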
# [17] = target: human Protein Tyrosine Phosphatase Receptor Type C (PTPRC), PTPRC (gene 5788) (UniProt P08575); experiment: NVS_ENZ_hPTPRC: NovaScreen (NVS) Enzymatic Assay for human Protein Tyrosine Phosphatase Receptor Type C (PTPRC) (AID 2283212)
# Chain of human Protein Tyrosine Phosphatase Receptor Type C (PTPRC), PTPRC (gene 5788) (P08575 whole entry, looked up): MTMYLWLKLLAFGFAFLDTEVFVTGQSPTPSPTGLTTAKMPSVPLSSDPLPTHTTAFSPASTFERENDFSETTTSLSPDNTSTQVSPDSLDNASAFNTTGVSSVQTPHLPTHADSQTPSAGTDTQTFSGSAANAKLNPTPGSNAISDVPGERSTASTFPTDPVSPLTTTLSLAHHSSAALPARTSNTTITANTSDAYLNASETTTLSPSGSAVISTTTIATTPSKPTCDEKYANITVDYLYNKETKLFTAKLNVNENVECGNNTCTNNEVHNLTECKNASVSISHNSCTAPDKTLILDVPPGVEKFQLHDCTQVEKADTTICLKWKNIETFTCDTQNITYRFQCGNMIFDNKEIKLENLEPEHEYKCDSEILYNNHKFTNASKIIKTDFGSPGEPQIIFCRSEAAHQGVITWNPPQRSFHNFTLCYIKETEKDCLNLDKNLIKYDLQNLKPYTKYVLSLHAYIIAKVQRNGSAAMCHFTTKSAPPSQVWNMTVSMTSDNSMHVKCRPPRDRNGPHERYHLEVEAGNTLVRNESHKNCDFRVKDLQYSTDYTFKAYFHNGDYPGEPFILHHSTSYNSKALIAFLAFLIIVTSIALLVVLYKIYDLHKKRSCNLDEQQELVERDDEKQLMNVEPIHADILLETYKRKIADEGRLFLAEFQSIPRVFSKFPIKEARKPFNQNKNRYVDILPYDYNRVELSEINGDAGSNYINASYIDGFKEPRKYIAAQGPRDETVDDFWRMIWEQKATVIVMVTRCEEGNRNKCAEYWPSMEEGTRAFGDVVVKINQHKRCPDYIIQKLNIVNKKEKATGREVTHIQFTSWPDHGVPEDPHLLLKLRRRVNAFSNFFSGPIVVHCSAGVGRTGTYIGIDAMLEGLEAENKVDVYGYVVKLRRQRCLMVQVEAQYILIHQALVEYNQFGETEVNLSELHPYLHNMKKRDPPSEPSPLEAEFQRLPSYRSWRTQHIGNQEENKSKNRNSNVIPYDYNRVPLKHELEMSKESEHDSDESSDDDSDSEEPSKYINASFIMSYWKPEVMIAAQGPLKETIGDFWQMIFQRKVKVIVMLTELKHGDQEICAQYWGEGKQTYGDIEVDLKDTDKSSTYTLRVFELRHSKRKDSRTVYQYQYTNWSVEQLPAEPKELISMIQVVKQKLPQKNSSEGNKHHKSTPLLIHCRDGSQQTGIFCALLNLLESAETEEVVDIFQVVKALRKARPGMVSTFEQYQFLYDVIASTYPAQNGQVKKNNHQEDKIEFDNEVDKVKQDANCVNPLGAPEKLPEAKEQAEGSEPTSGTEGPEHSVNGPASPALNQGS
# Outline: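 Absorbance-based phosphatase activity of human PTPRC protein extracted from yeast was measured 1 h post-dosing. Compounds first tested at 25 uM in duplicate, then those passing threshold in singleton concentration series to 50 uM.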
# [18] = target: human Rho Associated Coiled-coil Containing Protein Kinase 1 (ROCK1), ROCK1 (gene 6093) (UniProt Q13464); experiment: NVS_ENZ_hROCK1: NovaScreen (NVS) Enzymatic Assay for human Rho Associated Coiled-coil Containing Protein Kinase 1 (ROCK1) (AID 2283214)
# Outline: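 Compounds first run in duplicate at 25 uM against recombinant human ROCK1, then followed in concentration series. Kinase activity was read 1 h post-dosing by fluorescence with mobility-shift separation, as signal loss relative to DMSO.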
# [19] = target: human Sirtuin 2 (SIRT2), SIRT2 (gene 22933) (UniProt Q8IXJ6); experiment: NVS_ENZ_hSIRT2: NovaScreen (NVS) Enzymatic Assay for human Sirtuin 2 (SIRT2) (AID 2283217)
# Outline: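 Single-point duplicate screen at 25 uM, then concentration-response (max 50 uM) for chemicals passing threshold. Enzyme activity of recombinant human SIRT2 measured after 1 hr by fluorescence with mobility-shift separation of product; DMSO baseline.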
structure (smiles),measurement,setting,value
Cc1cc(C)nc(NC(=O)NS(=O)(=O)c2ccccc2C(=O)OC2COC2)n1,AC50,[1],4.96 µM (active)
same,AC50,[2],36.7 µM (active)
same,outcome,[3],inactive
C[C@H]1[C@H](c2ccc(Cl)cc2)SC(=O)N1C(=O)NC1CCCCC1,outcome,[4],inactive
CNC(=O)CSP(=S)(OC)OC,outcome,[5],inactive
same,outcome,[6],inactive
same,outcome,[7],inactive
[2H]C1([2H])[n+]2ccccc2-c2cccc[n+]2C1([2H])[2H],AC50,[8],4.96 µM (active)
same,outcome,[9],inactive
same,AC50,[10],2.29 nM (active)
Cc1[nH]c(=O)n(C(C)(C)C)c(=O)c1Cl,outcome,[11],inactive
CCC(C)Nc1c([N+](=O)[O-])cc(C(C)(C)C)cc1[N+](=O)[O-] (stereo unspecified),outcome,[12],inactive
Oc1cc(Cl)ccc1Oc1ccc(Cl)cc1Cl,outcome,PPP2CA (gene 5515),inactive
same,outcome,[9],inactive
same,outcome,[13],inactive
same,outcome,[6],inactive
O=[N+]([O-])c1c(Cl)c(Cl)c(Cl)c(Cl)c1Cl,outcome,[8],inactive
same,outcome,[7],inactive
C#CCN1C(=O)COc2cc(F)c(N3C(=O)C4=C(CCCC4)C3=O)cc21,outcome,[14],inactive
ClC1C(Cl)C(Cl)C(Cl)C(Cl)C1Cl (stereo unspecified),outcome,[10],inactive
O=S(=O)(O)C(F)(F)C(F)(F)C(F)(F)C(F)(F)C(F)(F)C(F)(F)C(F)(F)C(F)(F)F,outcome,[15],inactive
same,AC50,PPP2CA (gene 5515),7.02 µM (active) and 5.37 µM (active)
same,AC50,[8],11.5 µM (active) and 18.4 µM (active)
same,AC50,[11],26.9 µM (active)
same,outcome,[11],inactive
same,AC50,[9],19.6 µM (active) and 15.5 µM (active)
same,AC50,[10],7.35 µM (active) and 26.9 µM (active)
same,AC50,[13],20.7 µM (active) and 30 µM (active) and 30.1 µM (active)
same,AC50,[16],10.5 µM (active) and 36.6 µM (active)
same,AC50,[14],38.9 µM (active)
same,AC50,[5],34.8 µM (active)
same,AC50,[6],18.7 µM (active) and 37.6 µM (active)
same,AC50,[17],17.1 µM (active) and 15.2 µM (active)
same,outcome,[17],inactive
same,AC50,[7],14.8 µM (active) and 13.1 µM (active)
same,AC50,[18],39 µM (active)
same,AC50,[3],23.6 µM (active) and 43 µM (active)
same,AC50,[12],33.2 µM (active) and 24.5 µM (active)
same,AC50,[19],6.66 µM (active)
CC(C)(C)C(O)C(Oc1ccc(Cl)cc1)n1cncn1 (stereo unspecified),outcome,PPP2CA (gene 5515),inactive
same,outcome,[10],inactive
same,outcome,[13],inactive
same,outcome,[16],inactive
same,outcome,[14],inactive
same,outcome,[2],inactive
same,outcome,[5],inactive
